Experiment [1] has as its target Lysosomal acid glucosylceramidase (Homo sapiens) (UniProt P04062). Nature of the experiment: Glucocerebrosidase-p2 (AID 348; in the data active = potency below about 10 µM; note: potency is the fitted concentration of half-maximal effect). Particulars: purified GBA, blue fluorogenic substrate, 40 min. The essentials: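 Compounds titrated from 0.6 nM upwards against 0.2 nM enzyme in pH 5.9 citric acid/KH2PO4, taurocholate, tween-20; blue fluorogenic substrate 80 uM, 40 min room temperature, stopped and read Ex 365/Em 440 for AC50.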

Experiment [2] is described as follows: AP1 Signaling Pathway (AID 357).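 Note: ME-180 reporter cells stimulated with EGF at its EC50 level; % is set by controls: 0 for no effect and ±100 for the full control effect.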 As to conditions: ME-180 AP-1-bla reporter, EGF-induced, beta-lactamase ratio, 5 h; at 7.69 µM (top of the series) unless noted. In short, it runs like this:
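AP-1-bla ME-180 cells, Opti-MEM + 0.5% dialyzed FBS, plated overnight 37 °C. Cpd titration + EC50 EGF, 5 h 37 °C. CCF4 2.5 h RT; ex 405, em 460/530 ratio → %activity, AC50.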

For experiment [3], the target named is Cytochrome P450 1A2 (Homo sapiens) (UniProt P05177). Nature of the experiment: p450-cyp1a2 (AID 410; calls by dose curve; note: potency is the fitted concentration of half-maximal effect;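 for activity change, negative = inhibition: -100% = full effect of reference inhibitor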). Particulars: recombinant CYP1A2, luciferin-ME demethylation, luminescence; series mostly up to 57 µM. The essentials:
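Inhibition was calculated relative to 57 uM furafylline (full inhibition). The reaction used human CYP1A2 at 20nM with Luciferin-ME at its Km, 100uM, driven by an NADPH-regenerating system for 60 min at room temperature.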

The nature of experiment [4]: NFAT Signaling Pathway (AID 444).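 Note: carbachol stimulus at about its EC50 of 1 µM final; % is set by controls: 0 for no effect and ±100 for the full control effect.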 As to conditions: Jurkat NFAT-bla M1, carbachol, beta-lactamase ratio, 5 h; at 7.69 µM (top of the series) unless noted. The essentials:
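Jurkat cells carrying an NFAT-driven β-lactamase reporter and co-transfected muscarinic M1 receptor were treated with compound plus carbachol (1 uM final, an EC50 level) for 5 h at 37 °C. CCF4 loading followed for 1 h at RT; 460/530 nm ratio gave %activity.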

Experiment [5] in a line: Stat Signaling Pathway (AID 446).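 Note: ME-180 cervical cancer cells given 40 pM IL-6 alongside compound; SIE-controlled beta-lactamase reporter measured as 460/530 nm FRET emission ratio; % is set by controls: 0 for no effect and ±100 for the full control effect.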 Particulars: ME-180 SIE beta-lactamase reporter, IL-6 stimulated, 5 h; at 7.69 µM (top of the series) unless noted. The essentials:
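Reporter line: ME-180 cervical carcinoma, SIE-beta-lactamase. Treatment: compound with 40 pM IL-6, 5 hrs, 37 C, in low-serum OPTI-MEM with 10 mM HEPES pH 7.3. Detection: 460/530 nm fluorescence.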

In experiment [6] the target is Glucocorticoid receptor (Homo sapiens) (UniProt P04150). Nature of the experiment: GR-EFC Redistribution (AID 451; calls by dose curve; note: potency is the fitted concentration of half-maximal effect). Particulars: CHO-K1 GR-EFC translocation, beta-gal luminescence, 2 h. In short, it runs like this:
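CHO-K1 cells stably expressing nuclear-localized β-gal enzyme acceptor and GR fused C-terminally to the enzyme donor fragment; ligand-driven nuclear translocation restores β-gal by complementation. Compounds titrated up to 46 uM final, 2 h at 37 °C; luminescence read.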

For experiment [7], the target named is Mitogen-activated protein kinase 10 (Mus musculus) (UniProt Q61831). Nature of the experiment: JNK3 AlphaScreen Assay (AID 530).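 Note: kinase came from lysate of stimulated human HepG2 cells; signal reports phosphorylation of biotinylated GST-cJun 1-79 at Ser73 with 10 µM ATP; % is set by controls: 0 for no effect and ±100 for the full control effect.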 As to conditions: JNK3 lysate, c-Jun phosphorylation; series mostly up to 57.1 µM. In short, it runs like this:
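JNK3 came from HepG2 lysates pre-activated with IL-1beta and TNF-alpha and phosphorylated biotinylated GST-cJun (1-79) at 10 uM ATP, pH 7.6, room temperature. Compounds were titrated. AlphaScreen signal used anti-phospho-cJun (Ser73) antibody.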

The target of experiment [8] is Cytochrome P450 3A4 (Homo sapiens) (UniProt P08684). Nature of the experiment: qHTS Assay for Inhibitors and Substrates of Cytochrome P450 3A4 (AID 884; active = well fitted curve in the direction sought with a large enough effect; an effect the other way counts as inactive or inconclusive; note: potency is the fitted concentration of half-maximal effect; nearly all actives have a fitted effect of over 50% in size). As to conditions: recombinant CYP3A4, Luciferin-PPXE luminescence; series mostly up to 57.1 µM. In short, it runs like this: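 20 nM human CYP3A4 with 25 uM Luciferin-PPXE (at KM) in 200 mM KPO4, preincubated 10 min with compound; NADPH regeneration started a 60 min RT reaction. Luciferin detected by luminescence, normalized to 57 uM ketoconazole as full inhibition.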
Cytochrome P450 3A4 (Homo sapiens), sequence (P08684 whole entry, looked up): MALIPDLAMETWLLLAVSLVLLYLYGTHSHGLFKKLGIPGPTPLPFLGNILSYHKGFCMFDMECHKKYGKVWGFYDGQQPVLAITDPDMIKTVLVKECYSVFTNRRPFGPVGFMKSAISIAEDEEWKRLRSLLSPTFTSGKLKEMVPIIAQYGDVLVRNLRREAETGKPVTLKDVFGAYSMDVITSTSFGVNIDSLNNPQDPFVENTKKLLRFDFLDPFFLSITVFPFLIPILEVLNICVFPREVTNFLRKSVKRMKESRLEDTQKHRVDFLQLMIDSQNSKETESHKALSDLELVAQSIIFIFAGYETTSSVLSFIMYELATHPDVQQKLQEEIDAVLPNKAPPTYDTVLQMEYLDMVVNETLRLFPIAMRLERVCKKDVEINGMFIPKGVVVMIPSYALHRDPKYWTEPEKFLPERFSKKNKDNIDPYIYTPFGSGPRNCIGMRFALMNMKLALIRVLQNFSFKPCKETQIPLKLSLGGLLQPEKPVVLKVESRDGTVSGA

Experiment [9] shares this target. The experiment in a line: qHTS Assay for Activators of Cytochrome P450 3A4 (AID 885; active = well fitted curve in the direction sought with a large enough effect; an effect the other way counts as inactive or inconclusive; note: nearly all actives have a fitted effect of over 65% in size; note: potency is the fitted concentration of half-maximal effect). As to conditions: recombinant CYP3A4, Luciferin-PPXE luminescence, 60 min; series mostly up to 57.1 µM. In short, it runs like this:
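Signal was normalized against complete inhibition by 57 uM ketoconazole. The reaction used 20nM CYP3A4 with 25uM Luciferin-PPXE, 10-min compound preincubation and a 60-min NADPH-supported step at RT.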
(In qHTS, concentration-response curves come from the screen itself.)

Experiment [10] can be described thus: Confirmation and Secondary Assay for Modulators of Hemoglobin Beta Chain Splicing at IVS2 654 locus (AID 910; active = well fitted curve in the direction sought with a large enough effect; an effect the other way counts as inactive or inconclusive;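 note: per-well total GFP intensity by laser scanning cytometry after 2-day treatment; % of control where 0% means no effect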). As to conditions: HeLa EGFP-654 splicing reporter, GFP fluorescence, 48 h; series mostly up to 38.3 µM. The essentials:
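HeLa cells stably carrying EGFP interrupted by mutant beta-globin IVS2-654 intron (CMV-driven) were treated with compound for 2 days at 37C; corrected splicing was scored as total peak GFP intensity per well (488 nm excitation, 500-520 nm emission).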

Experiment [11] in a line: Confirmation and Secondary Assay for Modulators of Hemoglobin Beta Chain Splicing at IVS2 705 locus (AID 930; active = well fitted curve in the direction sought with a large enough effect; an effect the other way counts as inactive or inconclusive;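 note: HeLa cells stably expressing the EGFP-705 splicing reporter; % of control where 0% means no effect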). Particulars: HeLa EGFP-705 splicing reporter, GFP fluorescence, 48 h; series mostly up to 38.3 µM. The essentials:
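HeLa cells stably carrying EGFP interrupted by mutant beta-globin IVS2-705 intron (CMV-driven) were seeded at 500 cells/well, treated next day with compound for 2 days at 37C; corrected splicing restores EGFP, read as total peak GFP intensity per well.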

Experiment [12] is described as follows: qHTS Assay for Lipid Storage Modulators (AID 1519; calls by dose curve). As to conditions: Drosophila S3 cells, BODIPY lipid droplet/cell ratio, laser cytometry, cells loaded with oleic acid; for activity change, negative = inhibition: at 57.5 µM (top of the series). In short, it runs like this:
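Cells seeded at 5,000 per well were treated with compounds over a concentration series and loaded with oleic acid (400 uM, as added). Lipid droplet fluorescence (488 nm excitation, 500-530 nm channel) was read by laser-scanning cytometry and normalized to 20 uM Triacsin C.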

Experiment [13] is described as follows: Primary qHTS for small molecule stabilizers of the endoplasmic reticulum resident proteome: Secreted ER Calcium Modulated Protein (SERCaMP) assay (AID 1508630; active = well fitted curve in the direction sought with a large enough effect; an effect the other way counts as inactive or inconclusive; note: % is set by controls: 0 for no effect and ±100 for the full control effect). Particulars: SH-SY5Y GLuc-SERCaMP (Gaussia luciferase released on ER calcium loss) secretion, thapsigargin, luminescence; series mostly up to 38.4 µM. In short, it runs like this: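 GLuc-SERCaMP-expressing SH-SY5Y cells, pretreated 16 h with compound, are challenged with thapsigargin to empty ER calcium stores; after 4 h, coelenterazine is added directly to the medium and luminescence is imaged.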

Experiment [14] deals with 3',5'-cyclic-AMP phosphodiesterase 4B (Homo sapiens) (UniProt Q07343). Nature of the experiment: qHTS Assay for Inhibitors of PDE-IV (AID 607; active = well fitted activation curve with a large enough effect in the main read-out, with a control signal flat, not every such curve was filed as active; note: % of control where 0% means no effect). Particulars: HEK293 ACTOne CNG channel cells, membrane potential fluorescence; series mostly up to 22.9 µM. In short, it runs like this:
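Cell-based read-out of cAMP via a modified cyclic nucleotide-gated channel and membrane potential dye (535/590 nm) in HEK293 cells expressing PDE4 endogenously. Compounds tested up to 22.9 uM final; 100 uM RO 20-1724 reference.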

For experiment [15], the target named is Cytochrome P450 2D6 (Homo sapiens) (UniProt P10635). The experiment in a line: qHTS Assay for Inhibitors and Substrates of Cytochrome P450 2D6 (AID 891; active = well fitted curve in the direction sought with a large enough effect; an effect the other way counts as inactive or inconclusive; note: potency is the fitted concentration of half-maximal effect; nearly all actives have a fitted effect of over 60% in size). As to conditions: recombinant CYP2D6, luciferin-ME EGE luminescence; series mostly up to 57.1 µM. In short, it runs like this: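 Human CYP2D6 (5 nM) with 30 uM Luciferin-ME EGE (at Km) in 100 mM KPO4, compound preincubated 10 min, then NADPH regeneration system for 60 min at room temperature. Luciferin read by luminescence; normalized to 1.43 uM quinidine.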
Cytochrome P450 2D6 (Homo sapiens), sequence (P10635 whole entry, looked up): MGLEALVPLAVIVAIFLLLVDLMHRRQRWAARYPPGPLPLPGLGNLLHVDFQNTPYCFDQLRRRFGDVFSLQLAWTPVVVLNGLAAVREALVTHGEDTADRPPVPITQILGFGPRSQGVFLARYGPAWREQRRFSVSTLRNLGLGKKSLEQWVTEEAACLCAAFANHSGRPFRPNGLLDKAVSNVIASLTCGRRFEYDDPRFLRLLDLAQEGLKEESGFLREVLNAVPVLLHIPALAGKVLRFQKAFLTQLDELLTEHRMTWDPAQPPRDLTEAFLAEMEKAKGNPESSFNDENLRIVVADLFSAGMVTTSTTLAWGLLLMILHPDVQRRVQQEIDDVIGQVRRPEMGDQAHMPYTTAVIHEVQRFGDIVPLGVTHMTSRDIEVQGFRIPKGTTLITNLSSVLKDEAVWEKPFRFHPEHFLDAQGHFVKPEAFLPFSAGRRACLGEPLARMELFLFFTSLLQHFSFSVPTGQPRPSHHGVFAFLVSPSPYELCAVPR

Experiment [16] has as its target Cytochrome P450 2C19 (Homo sapiens) (UniProt P33261). The experiment in a line: qHTS Assay for Inhibitors and Substrates of Cytochrome P450 2C19 (AID 899; active = well fitted curve in the direction sought with a large enough effect; an effect the other way counts as inactive or inconclusive; note: % is set by controls: 0 for no effect and ±100 for the full control effect; nearly all actives have a fitted effect of over 60% in size). As to conditions: recombinant CYP2C19, luciferin-H EGE luminescence; series mostly up to 57.1 µM. The essentials:
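In 50mM KPO4, the reaction held 5nM enzyme and KM-level (10uM) Luciferin-H EGE; it ran 60 min at 37C after NADPH regeneration and a 10 min compound preincubation. Luminescence values were scaled to 57uM ketoconazole as complete inhibition.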

The mark [17] stands for this setting: measured here: cell count channel max response.
Where [18] appears, read: measured here: lipid channel max response.

The structures appear in SMILES notation. Results filed as inconclusive are left out. Activity calls are given as the source filed them. Unless noted, calls come from the whole dose curve; as a rule, active = well fitted curve in either direction with a large enough effect (not every such curve was filed as active); inconclusive = small, poorly fitted or top-dose-only effect, or another doubt; inactive = flat fitted curve, though single readings scatter.

Glucocorticoid receptor (Homo sapiens), sequence (P04150 whole entry, looked up, the tested form may be a part): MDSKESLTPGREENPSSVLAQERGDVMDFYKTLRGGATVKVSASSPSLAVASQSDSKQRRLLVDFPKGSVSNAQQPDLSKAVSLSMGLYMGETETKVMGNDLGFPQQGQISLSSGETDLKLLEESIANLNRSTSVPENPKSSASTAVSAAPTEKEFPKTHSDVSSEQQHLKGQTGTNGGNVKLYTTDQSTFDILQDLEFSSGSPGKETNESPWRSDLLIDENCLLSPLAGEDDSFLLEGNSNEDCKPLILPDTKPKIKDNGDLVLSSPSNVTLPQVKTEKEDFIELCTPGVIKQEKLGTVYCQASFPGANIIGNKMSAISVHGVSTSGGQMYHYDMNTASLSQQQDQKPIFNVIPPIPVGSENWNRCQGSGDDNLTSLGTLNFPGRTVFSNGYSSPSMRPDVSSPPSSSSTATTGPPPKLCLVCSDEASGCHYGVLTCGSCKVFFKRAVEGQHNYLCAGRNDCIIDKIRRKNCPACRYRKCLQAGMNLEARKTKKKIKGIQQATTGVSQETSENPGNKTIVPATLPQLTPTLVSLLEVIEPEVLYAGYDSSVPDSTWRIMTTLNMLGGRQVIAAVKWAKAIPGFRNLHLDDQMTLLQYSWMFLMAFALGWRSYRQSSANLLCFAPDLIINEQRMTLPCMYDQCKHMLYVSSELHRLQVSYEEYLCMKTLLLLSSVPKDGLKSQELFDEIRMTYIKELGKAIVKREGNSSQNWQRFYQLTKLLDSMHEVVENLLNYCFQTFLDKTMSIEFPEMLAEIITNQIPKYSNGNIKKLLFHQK
Cytochrome P450 1A2 (Homo sapiens), sequence (P05177 whole entry, looked up): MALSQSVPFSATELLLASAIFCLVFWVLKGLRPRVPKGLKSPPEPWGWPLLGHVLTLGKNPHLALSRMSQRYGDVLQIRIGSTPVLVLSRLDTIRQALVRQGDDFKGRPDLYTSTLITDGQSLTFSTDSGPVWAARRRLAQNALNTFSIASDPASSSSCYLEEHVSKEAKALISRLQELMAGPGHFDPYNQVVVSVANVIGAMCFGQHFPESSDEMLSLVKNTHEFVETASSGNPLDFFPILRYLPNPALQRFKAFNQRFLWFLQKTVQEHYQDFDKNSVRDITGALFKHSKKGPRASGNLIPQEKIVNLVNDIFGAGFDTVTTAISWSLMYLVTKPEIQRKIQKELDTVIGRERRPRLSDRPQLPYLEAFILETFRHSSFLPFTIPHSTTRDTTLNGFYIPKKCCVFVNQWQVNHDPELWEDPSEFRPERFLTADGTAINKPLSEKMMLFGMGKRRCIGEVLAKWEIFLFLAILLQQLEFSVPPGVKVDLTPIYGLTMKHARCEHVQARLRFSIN
Lysosomal acid glucosylceramidase (Homo sapiens), sequence (P04062 whole entry, looked up): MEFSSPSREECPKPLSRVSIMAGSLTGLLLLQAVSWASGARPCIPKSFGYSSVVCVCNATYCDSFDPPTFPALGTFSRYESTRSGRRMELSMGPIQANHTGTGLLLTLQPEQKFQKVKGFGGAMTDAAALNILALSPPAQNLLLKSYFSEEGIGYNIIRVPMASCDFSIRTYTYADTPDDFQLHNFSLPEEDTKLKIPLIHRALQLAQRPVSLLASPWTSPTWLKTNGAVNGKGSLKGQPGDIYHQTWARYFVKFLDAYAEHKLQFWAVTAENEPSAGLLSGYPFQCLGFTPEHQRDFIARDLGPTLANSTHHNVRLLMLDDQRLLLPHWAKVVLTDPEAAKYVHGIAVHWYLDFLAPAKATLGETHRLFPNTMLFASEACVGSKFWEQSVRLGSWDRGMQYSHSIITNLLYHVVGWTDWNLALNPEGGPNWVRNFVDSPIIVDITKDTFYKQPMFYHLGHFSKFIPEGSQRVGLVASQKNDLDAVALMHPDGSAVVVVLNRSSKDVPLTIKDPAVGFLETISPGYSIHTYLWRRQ
3',5'-cyclic-AMP phosphodiesterase 4B (Homo sapiens), sequence (Q07343 whole entry, looked up): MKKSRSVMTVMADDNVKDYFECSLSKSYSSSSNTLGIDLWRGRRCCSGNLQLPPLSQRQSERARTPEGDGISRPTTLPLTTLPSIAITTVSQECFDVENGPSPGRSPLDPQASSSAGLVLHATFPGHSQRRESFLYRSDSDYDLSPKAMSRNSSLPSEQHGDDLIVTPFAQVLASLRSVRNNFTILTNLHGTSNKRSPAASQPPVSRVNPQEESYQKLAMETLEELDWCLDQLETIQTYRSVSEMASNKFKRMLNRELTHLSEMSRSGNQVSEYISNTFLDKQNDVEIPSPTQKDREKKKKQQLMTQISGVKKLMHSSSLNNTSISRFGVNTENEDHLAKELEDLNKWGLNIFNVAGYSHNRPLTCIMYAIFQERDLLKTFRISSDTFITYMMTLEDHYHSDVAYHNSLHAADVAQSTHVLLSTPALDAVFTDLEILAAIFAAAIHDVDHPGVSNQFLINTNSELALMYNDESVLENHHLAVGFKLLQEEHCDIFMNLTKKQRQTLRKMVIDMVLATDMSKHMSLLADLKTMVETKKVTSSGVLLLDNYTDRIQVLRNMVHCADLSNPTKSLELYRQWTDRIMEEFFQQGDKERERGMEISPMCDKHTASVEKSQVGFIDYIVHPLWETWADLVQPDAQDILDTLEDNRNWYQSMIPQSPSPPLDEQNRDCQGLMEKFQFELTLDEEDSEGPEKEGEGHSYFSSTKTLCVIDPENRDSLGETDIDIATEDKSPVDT
Cytochrome P450 2C19 (Homo sapiens), sequence (P33261 whole entry, looked up): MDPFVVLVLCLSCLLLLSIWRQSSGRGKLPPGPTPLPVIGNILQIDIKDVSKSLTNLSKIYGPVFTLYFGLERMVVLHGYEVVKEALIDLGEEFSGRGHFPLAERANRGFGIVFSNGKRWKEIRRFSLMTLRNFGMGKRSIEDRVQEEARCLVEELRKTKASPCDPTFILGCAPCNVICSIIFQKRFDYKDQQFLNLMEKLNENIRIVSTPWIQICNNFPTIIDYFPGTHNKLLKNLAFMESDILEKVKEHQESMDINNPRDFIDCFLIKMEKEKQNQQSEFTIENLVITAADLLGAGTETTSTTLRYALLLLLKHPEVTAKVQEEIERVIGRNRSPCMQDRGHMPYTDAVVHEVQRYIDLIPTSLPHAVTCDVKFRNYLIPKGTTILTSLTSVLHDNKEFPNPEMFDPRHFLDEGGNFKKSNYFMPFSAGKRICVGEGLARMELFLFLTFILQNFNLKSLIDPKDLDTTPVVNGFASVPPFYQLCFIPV

As for `c1ccc2c(-n3ccnc3)nc(-c3ccoc3)nc2c1`, the Potency is > 11.4 µM (inactive) in experiment [1], 0.501 µM (active) in experiment [3], > 46 µM (inactive) in experiment [6] and 0.199 µM (active) in experiment [8]. Moreover, the activity change, negative = inhibition is -13.9% (inactive) in experiment [2], 3.28% (inactive) in experiment [4] and 9.53% (inactive) in experiment [12]. Also, in [5], the activity, negative = inhibition was 7.69% (inactive). Moreover, the result in experiment [7], in [10] and in [11] was inactive. Also, the Potency result in experiment [9] and in [13] was “inactive” each time. The values for the max response in experiment [12] (setting [17]) and in experiment [12] (setting [18]) were 10.7% and 22.4%, respectively.
In the case of `COc1ccccc1CN1CCC2(CC1)CCN(C(C)=O)CC2`, the results for the Potency in experiment [1], in experiment [6] and in experiment [15] were > 11.4 µM (inactive), > 46 µM (inactive) and 5.01 µM (active), respectively. For the same molecule, the figures for the activity change, negative = inhibition in experiment [2], in experiment [4] and in experiment [12] were -6.68% (inactive), -28.3% (inactive) and 0.897% (inactive), respectively. Also, the Potency result in experiment [3], in experiment [14] and in [13] was “inactive” in each case. In experiment [5], the activity, negative = inhibition is 0.91% (inactive). Further, the result in [7] was inactive. Also, the max response worked out at 3.13% in experiment [12] (setting [17]) and 3.76% in experiment [12] (setting [18]).
For the molecule `COc1ccc(NC(=O)N2CCCC3(CCN(C(=O)c4c(C)noc4C)CC3)C2)cc1`, the values for the Potency in experiment [1] and in experiment [6] were > 11.4 µM (inactive) and > 46 µM (inactive), respectively. The activity change, negative = inhibition was -6.4% (inactive) in experiment [2], 7.7% (inactive) in experiment [4] and 3.9% (inactive) in experiment [12]. Also, the Potency entry in [3], in [14], in [9] and in experiment [13] was “inactive” each time. For the same molecule, in experiment [5], the activity, negative = inhibition is -0.272% (inactive). Further, the molecule was classed as inactive in experiment [7]. The max response stood at 14.4% in experiment [12] (setting [17]) and 18.8% in [12] (setting [18]).
For the molecule `Cc1noc(C)c1C(=O)N1CCC2(CCCN(C(=O)NC(C)C)C2)CC1`, the Potency in [1] is > 11.4 µM (inactive); in experiment [6], > 46 µM (inactive). The activity change, negative = inhibition in experiment [2] is 10.5% (inactive); in experiment [4], 8.68% (inactive); in experiment [12], 6.76% (inactive). Moreover, the Potency result in experiment [3], in [14], in [16] and in [13] was “inactive” each time. The activity, negative = inhibition in experiment [5] is -2.07% (inactive). Moreover, the call in experiment [7] was inactive. Further, the max response stood at 0.437% in experiment [12] (setting [17]) and 10.1% in experiment [12] (setting [18]).
As for `COc1ccc(C(=O)N2CCC3(CC2)CN(Cc2ccc(C#N)cc2)C3)cc1`, the results for the Potency in [1] and in [6] were > 11.4 µM (inactive) and > 46 µM (inactive), respectively. For the same molecule, the activity change, negative = inhibition in experiment [2] was 11% (inactive); in experiment [4], -0.922% (inactive); in experiment [12] it was -3% (inactive). Also, the Potency entry in experiment [3], in experiment [14], in experiment [9] and in [13] was “inactive” throughout. Besides, the activity, negative = inhibition in experiment [5] is 8.44% (inactive). Moreover, the molecule was classed as inactive in experiment [7]. The max response in experiment [12] (setting [17]) amounted to 13.1%; in experiment [12] (setting [18]), 11.7%.
Regarding `CC(C)NC(=O)N1CCC2(CC1)CCN(C(=O)c1cccc(F)c1)CC2`, the results for the Potency in [1], in [6] and in experiment [9] were > 11.4 µM (inactive), > 46 µM (inactive) and 20 µM (active), respectively. The figures for the activity change, negative = inhibition in experiment [2], in experiment [4] and in experiment [12] were 10.6% (inactive), 6.56% (inactive) and 1.61% (inactive), respectively. For the same molecule, the Potency entry in experiment [3], in [14] and in experiment [13] was “inactive” each time. Besides, the activity, negative = inhibition in experiment [5] is 7.13% (inactive). For the same molecule, in experiment [7], the call was inactive. The max response in [12] (setting [17]) was -10.3%; in experiment [12] (setting [18]) it was -8.2%.

The values are drawn from PubChem BioAssay (NCATS).
